From PubChem BioAssay come the findings set out here.

In assay [1] the target is ATP-dependent translocase ABCB1 (Homo sapiens) (UniProt P08183). As to the kind of experiment: MDR1 (ABCB1) efflux transporter inhibition, cell-based (AID 377). Particulars: MDR1-expressing cells, fluorescent substrate accumulation slope; stronger effect = higher value; concentration not given here.
The nature of assay [2]: polyglutamine-triggered caspase-3 activation inhibitors, cell-based (AID 1583). Particulars: polyglutamine-induced caspase-3 activation, cell assay; stronger effect = higher value;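 tested at 10 µM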.
The nature of assay [3]: suppressors of polyQ aggregation in yeast, 75Q-TubU reporter (AID 1593). The settings on record: Yeast 75Q polyglutamine aggregation reporter.
Assay [4] is described as follows: rescue of polyQ-huntingtin neuronal dysfunction in worms, whole organism, C. elegans mechanosensory neurons, N-terminal huntingtin (AID 1599). The settings on record: touch response, stronger effect = higher value.
Assay [5] is described as follows: inhibitors of mitochondrial cytochrome c release, biochemical, purified mitochondria (AID 1603).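 Also: mouse liver mitochondria challenged with calcium chloride; signal normalized to the plate average as 100%.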 Particulars: stronger effect = lower value.
A short description of assay [6]: inhibitors of polyQ protein aggregation (AID 1604). Particulars: polyglutamine-induced protein aggregation inhibition assay; stronger effect = higher value; tested at 2.5 µM.

Records with an inconclusive call do not appear. For part of these data: Potency and affinity values are given separately. The source made the active and inactive calls. Rule as the data show it: active = fluorescence slope change above about 50%; inconclusive = mostly about 31% to 49%; inactive = weaker than that.

ATP-dependent translocase ABCB1 (Homo sapiens), sequence (P08183 whole entry, looked up): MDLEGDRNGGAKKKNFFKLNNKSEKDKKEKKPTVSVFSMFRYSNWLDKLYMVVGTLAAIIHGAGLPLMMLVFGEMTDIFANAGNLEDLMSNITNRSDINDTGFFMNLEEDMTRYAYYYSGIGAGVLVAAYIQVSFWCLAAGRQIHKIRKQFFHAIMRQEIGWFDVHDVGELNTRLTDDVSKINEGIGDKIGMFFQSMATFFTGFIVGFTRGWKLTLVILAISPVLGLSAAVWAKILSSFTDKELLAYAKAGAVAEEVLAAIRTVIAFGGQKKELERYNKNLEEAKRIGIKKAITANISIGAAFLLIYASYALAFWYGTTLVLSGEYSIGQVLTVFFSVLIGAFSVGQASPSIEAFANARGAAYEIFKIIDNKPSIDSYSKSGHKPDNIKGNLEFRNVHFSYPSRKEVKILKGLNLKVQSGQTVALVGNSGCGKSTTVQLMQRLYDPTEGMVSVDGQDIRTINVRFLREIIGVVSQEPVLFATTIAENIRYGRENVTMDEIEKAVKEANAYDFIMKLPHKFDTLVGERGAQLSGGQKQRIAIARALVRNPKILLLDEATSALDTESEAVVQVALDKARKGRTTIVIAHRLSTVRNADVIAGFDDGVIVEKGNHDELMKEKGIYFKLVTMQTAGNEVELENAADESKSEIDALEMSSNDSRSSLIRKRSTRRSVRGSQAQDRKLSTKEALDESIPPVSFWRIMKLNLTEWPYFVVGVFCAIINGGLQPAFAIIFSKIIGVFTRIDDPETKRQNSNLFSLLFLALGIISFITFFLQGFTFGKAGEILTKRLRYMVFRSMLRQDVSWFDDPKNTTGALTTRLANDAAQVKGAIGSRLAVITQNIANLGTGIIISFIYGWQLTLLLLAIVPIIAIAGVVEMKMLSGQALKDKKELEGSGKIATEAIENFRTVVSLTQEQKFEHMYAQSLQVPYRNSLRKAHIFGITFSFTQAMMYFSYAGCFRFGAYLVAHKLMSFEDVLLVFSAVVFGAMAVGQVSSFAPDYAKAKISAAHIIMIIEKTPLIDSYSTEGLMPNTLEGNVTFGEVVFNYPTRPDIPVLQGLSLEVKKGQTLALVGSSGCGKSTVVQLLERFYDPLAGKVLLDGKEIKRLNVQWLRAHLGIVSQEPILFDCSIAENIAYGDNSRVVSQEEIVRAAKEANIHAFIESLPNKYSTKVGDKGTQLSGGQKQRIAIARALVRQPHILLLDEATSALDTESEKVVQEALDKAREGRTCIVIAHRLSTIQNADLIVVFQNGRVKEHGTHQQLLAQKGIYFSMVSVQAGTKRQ

For orientation: inhibition means the relative decrease from the control value, in per cent. On to `Fc1ccc(C(c2ccc(F)cc2)N2CCN(C/C=C/c3ccccc3)CC2)cc1`, for which the fluorescence slope change in assay [1] was 70.9% (active). The inhibition in assay [2] stood at 11.9%. Further, the score in assay [3] was found to be 0.72. Besides, the rescue above control in assay [4] was 11.5. For the same molecule, in assay [5], the cytochrome c release ratio worked out at 1.24. In addition, the inhibition of aggregation in assay [6] turned out to be 27%.

Turning to `CCN(CC)CCNC(=O)c1cc(Cl)c(N)cc1OC`, the fluorescence slope change in assay [1] is 27.9% (inactive). Also, the inhibition in assay [2] was -5.58%. Further, the score in assay [3] was 1.42. In addition, in assay [4], the rescue above control was -6.22. The cytochrome c release ratio in assay [5] was determined as 1.15. In addition, in assay [6], the inhibition of aggregation amounted to 25.8%.

For the molecule `O=C(O)c1ccccc1C(=O)Nc1ccc(S(=O)(=O)Nc2nccs2)cc1`, in assay [1], the fluorescence slope change was 52.9% (active). The inhibition in assay [2] is -4.35%. Moreover, the score in assay [3] is 1.11. The rescue above control in assay [4] was -3.35. Besides, the cytochrome c release ratio in assay [5] was 0.81. For the same molecule, the inhibition of aggregation in assay [6] stood at 12.9%.

For the molecule `CCOC(=O)[C@H](CCc1ccccc1)N[C@@H](C)C(=O)N1CCC[C@H]1C(=O)O`, in assay [1], the fluorescence slope change is 54.7% (active). In addition, the inhibition in assay [2] was 21.1%. Further, in assay [3], the score was 1.21. The same molecule came in with a rescue above control in assay [4] of 6.04. Besides, in assay [5], the cytochrome c release ratio was 1.13. In assay [6], the inhibition of aggregation was 72.2%.

On to `O=C(Cn1ccnc1[N+](=O)[O-])NCCO`, for which the fluorescence slope change in assay [1] was 10% (inactive). The inhibition in assay [2] was -0.7%. For the same molecule, the score in assay [3] came to 1.21. For the same molecule, in assay [4], the rescue above control is -3.38. Further, the cytochrome c release ratio in assay [5] is 0.82. For the same molecule, in assay [6], the inhibition of aggregation came to 62.1%.

Turning to `CC1CCC(NC(=O)N(CCCl)N=O)CC1` (stereo not given), the fluorescence slope change in assay [1] was 10.9% (inactive). For the same molecule, the inhibition in assay [2] was found to be 13.6%. In assay [3], this molecule gave a score of 0.02. The rescue above control in assay [4] is -12.6. In addition, the cytochrome c release ratio in assay [5] turned out to be 1.01. In addition, the inhibition of aggregation in assay [6] stood at 26.4%.

Turning to `O=C1NCC2(CCN(CCc3ccccc3)CC2)O1`, the fluorescence slope change in assay [1] was 54.1% (active). The inhibition in assay [2] is -2.12%. This molecule returned a score in assay [3] of 1.22. The molecule also gave a rescue above control in assay [4] of -3.96. In addition, the cytochrome c release ratio in assay [5] amounted to 1.11. The inhibition of aggregation in assay [6] worked out at 88.9%.

As for `CN1CCN(CCCN2c3ccccc3Sc3ccc(Cl)cc32)CC1`, the fluorescence slope change in assay [1] is 65.3% (active). Moreover, in assay [2], the inhibition amounted to 88.9%. In assay [3], this molecule returned a score of 1.36. For the same molecule, the rescue above control in assay [4] was 0. The cytochrome c release ratio in assay [5] turned out to be 2.91. Besides, the inhibition of aggregation in assay [6] was 74.6%.

`O=C(OCC(O)CO)c1ccccc1Nc1ccnc2cc(Cl)ccc12` (stereo not given): in assay [1], the fluorescence slope change is 88.6% (active). Further, in assay [2], the inhibition was 18.5%. The score in assay [3] stood at 1.22. Besides, the rescue above control in assay [4] was -8.14. In addition, the cytochrome c release ratio in assay [5] was found to be 1.02. Also, the inhibition of aggregation in assay [6] was determined as 23.8%.

In the case of `COc1ccc(CN(CCN(C)C)c2ccccn2)cc1`, the fluorescence slope change in assay [1] was 102% (active). For the same molecule, the inhibition in assay [2] came to 17.1%. For the same molecule, the score in assay [3] is 1.86. Moreover, in assay [4], the rescue above control is 23.5. In addition, the cytochrome c release ratio in assay [5] turned out to be 0.92. In addition, the inhibition of aggregation in assay [6] was 12.7%.

`CN(C)CCC=C1c2ccccc2C=Cc2ccccc21`: in assay [1], the fluorescence slope change is 73% (active). In addition, in assay [2], the inhibition was -2.52%. In assay [3], this molecule had a score of 1.44. In addition, in assay [4], the rescue above control was found to be 5.55. In assay [5], the cytochrome c release ratio is 1.17. Besides, the inhibition of aggregation in assay [6] was 84.1%.

For the molecule `C=CCc1ccccc1OCC(O)CNC(C)C` (stereo not given), in assay [1], the fluorescence slope change was 80.3% (active). Besides, the inhibition in assay [2] came out at 3.86%. Also, the score in assay [3] came to 1.39. In assay [4], this molecule returned a rescue above control of 6.88. For the same molecule, in assay [5], the cytochrome c release ratio was 1.44. The inhibition of aggregation in assay [6] was 14.3%.

Regarding `COc1ccc(CCN2CCC(Nc3nc4ccccc4n3Cc3ccc(F)cc3)CC2)cc1`, the fluorescence slope change in assay [1] was 189% (active). For the same molecule, the inhibition in assay [2] was found to be 17.9%. In assay [3], the score turned out to be 1.54. Further, the rescue above control in assay [4] came out at 0. Besides, in assay [5], the cytochrome c release ratio stood at 0.61. The inhibition of aggregation in assay [6] was -3.03%.

In the case of `C#CCN(C)Cc1ccccc1`, the fluorescence slope change in assay [1] is 71.9% (active). In assay [2], the inhibition was 17%. Besides, the score in assay [3] was determined as 1.16. Besides, the rescue above control in assay [4] turned out to be 30.7. In assay [5], the cytochrome c release ratio is 1.06. Further, the inhibition of aggregation in assay [6] is 0%.

Regarding `CC1=CC(=O)c2ccccc2C1=O`, the fluorescence slope change in assay [1] was 81.2% (active). Besides, the inhibition in assay [2] was determined as 56.7%. For the same molecule, the score in assay [3] was -0.01. In addition, the rescue above control in assay [4] was -12.4. For the same molecule, in assay [5], the cytochrome c release ratio is 1.17. In assay [6], the inhibition of aggregation worked out at 53.5%.
